Consider 8 compounds from PubChem BioAssay.

Test [1] in a line: E. coli DRC41 culture turbidity changes, primary screen, E. coli filamentation inducer project, strain DRC41, OD650, 48 h (AID 1152).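 Note: E. coli MC1000 strain DRC41 lacking acrAB efflux pump and sulA.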 The conditions noted are these: E. coli DRC41 (acrAB sulA), higher = more signal, called active from +8 up or from −8 down.
Test [2] is described as follows: small-molecule binders of probe aLefty1, primary screen, biochemical, small-molecule microarray, 635/667 nm fluorescence (AID 1153).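 Note: score merges spot fluorescence with signal-to-noise ratio from the scanned slide images.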 The following applies: higher = more signal.
Test [3] is described as follows: PSAC antagonists in infected red cells, primary screen, cell-based, P. falciparum Indochina, OD700, 1 h (AID 1154). The conditions noted are these: P. falciparum Indochina infected RBC osmotic lysis, higher = more signal, called active from +8 up or from −8 down.
Test [4] can be described thus: PSAC antagonists in infected red cells, primary screen, cell-based, P. falciparum Indochina, OD700, 2 h (AID 1155).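 Note: lysis reports solute entry through the parasite surface anion channel PSAC; channel blockers reduce lysis of infected cells.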 The conditions noted are these: P. falciparum Indochina infected erythrocytes, osmotic lysis OD700; higher = more signal, called active from +8 up or from −8 down.
Test [5] in a line: osmotic lysis modulators in infected erythrocytes, primary screen, PSAC antagonist project, cell-based, P. falciparum Indochina, OD700, 3 h (AID 1156). The conditions noted are these: higher = more signal, called active from +8 up or from −8 down.
Test [6] can be described thus: PSAC antagonists in infected red cells, primary screen, cell-based, P. falciparum Indochina, OD700, 18 h (AID 1157). The conditions noted are these: P. falciparum Indochina infected erythrocytes, osmotic lysis OD700, 18 h; higher = more signal, called active from +8 up or from −8 down.
Test [7] is described as follows: modulators of S6 phosphorylation in cells, primary screen, cell-based, A549, cytoblot, luminescence, serum-stimulated (AID 1158).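 Note: serum-stimulated A549 lung adenocarcinoma cells; signal is phosphorylated S6 detected by cytoblot immunostaining with HRP secondary.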 The following applies: A549 phospho-S6 cytoblot, 5 h, higher = more signal.
Test [8] has as its target NADPH oxidase 2 (Homo sapiens) (UniProt P04839). In words: NOX2-dependent H2O2 signal modulators, primary screen, NOX inhibitor project, cell-based, HEK293-NOX2, PMA-stimulated, Amplex Red fluorescence (AID 1159). Note: test concentration not given here. The following applies: 45 min, higher = more signal, called active from +8 up or from −8 down.
The target in test [9] is NADPH oxidase 4 (Homo sapiens) (UniProt Q9NPH5). The test can be described thus: NOX4-dependent H2O2 signal modulators, primary screen, NOX inhibitor project, cell-based, HEK293-NOX4, tetracycline-induced, Amplex Red fluorescence (AID 1160). The conditions noted are these: 45 min, higher = more signal, called active from +8 up or from −8 down.
Test [10] concerns the target NADPH oxidase 5 (Homo sapiens) (UniProt Q96PH1). In words: NOX5-dependent H2O2 signal modulators, primary screen, NOX inhibitor project, cell-based, HEK293-NOX5, Amplex Red fluorescence (AID 1161). The conditions noted are these: HEK293-NOX5, ionomycin, 45 min, higher = more signal.
Test [11] in a line: A549 cell viability effects, profiling panel, calcein-AM fluorescence, 48 h, basal (AID 1162). Note: test concentration not given here. The following applies: higher = more signal.
A short description of test [12]: adipocyte viability effects, profiling panel, cell-based, 3T3-L1 adipocytes, calcein-AM fluorescence, 48 h, basal (AID 1163). Note: test concentration not given here. The following applies: 3T3-L1 adipocytes viability, higher = more signal.
The nature of test [13]: HepG2 cell viability effects, profiling panel, calcein-AM fluorescence, 48 h, basal (AID 1164). Note: test concentration not given here. The following applies: higher = more signal.
The nature of test [14]: MM1S cell viability effects, profiling panel, calcein-AM fluorescence, 48 h, basal (AID 1165).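 Note: viability of MM1S multiple myeloma cells under basal unstimulated conditions; test concentration not given here.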 The following applies: higher = more signal.
A short description of test [15]: basal RPMI8226 viability, no added stimulus, profiling panel, cell-based, calcein-AM fluorescence, 48 h, PK04 Diversity Set (AID 1166).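 Note: cells grown under basal conditions without added stimulus; test concentration not given here.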 The conditions noted are these: RPMI8226 myeloma viability, higher = more signal.
Test [16] is described as follows: basal HepG2 mitochondrial membrane potential changes, profiling panel, cell-based, JC-1 fluorescence, 24 h, 100 nL compound (AID 1167). Note: test concentration not given here. The conditions noted are these: higher = more signal.
A short description of test [17]: basal 3T3-L1 adipocyte mitochondrial potential changes, profiling panel, cell-based, JC-1 fluorescence, 3T3-L1 adipocytes, 24 h, 100 nL compound (AID 1168). Note: test concentration not given here. The conditions noted are these: JC-1 mitochondrial fluorescence, higher = more signal, called active from +8 up or from −8 down.
A short description of test [18]: basal RPMI8226 mitochondrial membrane potential changes, profiling panel, cell-based, JC-1 fluorescence, 24 h, 100 nL compound (AID 1169). Note: test concentration not given here. The following applies: RPMI8226 myeloma, JC-1 mitochondrial potential fluorescence, higher = more signal.
A short description of test [19]: basal MM1S mitochondrial membrane potential changes, profiling panel, cell-based, JC-1 fluorescence, 24 h, 100 nL compound (AID 1170). Note: test concentration not given here. The conditions noted are these: higher = more signal.
The nature of test [20]: A549 lung cancer cell viability effects, profiling panel, resazurin fluorescence, 24 h, PK04 Diversity Set (AID 1171). Note: test concentration not given here. The conditions noted are these: higher = more signal, called active from +8 up or from −8 down.

The source made the active and inactive calls.

Chain of NADPH oxidase 2 (Homo sapiens) (P04839 whole entry, looked up): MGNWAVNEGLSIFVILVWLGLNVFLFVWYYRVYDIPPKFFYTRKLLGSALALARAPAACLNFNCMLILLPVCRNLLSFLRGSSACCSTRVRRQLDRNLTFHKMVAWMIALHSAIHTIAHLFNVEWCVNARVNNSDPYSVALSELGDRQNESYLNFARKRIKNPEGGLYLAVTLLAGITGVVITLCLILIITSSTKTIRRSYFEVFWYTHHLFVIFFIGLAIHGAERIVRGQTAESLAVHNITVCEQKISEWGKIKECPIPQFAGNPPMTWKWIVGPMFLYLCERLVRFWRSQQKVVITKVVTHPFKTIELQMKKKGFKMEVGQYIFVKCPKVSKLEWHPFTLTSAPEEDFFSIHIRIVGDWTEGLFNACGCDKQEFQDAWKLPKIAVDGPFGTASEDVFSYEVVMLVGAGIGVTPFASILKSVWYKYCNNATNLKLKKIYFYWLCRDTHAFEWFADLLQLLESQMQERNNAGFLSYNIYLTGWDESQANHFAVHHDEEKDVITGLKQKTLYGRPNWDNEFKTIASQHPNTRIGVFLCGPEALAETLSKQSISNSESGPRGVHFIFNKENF
Chain of NADPH oxidase 5 (Homo sapiens) (Q96PH1 whole entry, looked up): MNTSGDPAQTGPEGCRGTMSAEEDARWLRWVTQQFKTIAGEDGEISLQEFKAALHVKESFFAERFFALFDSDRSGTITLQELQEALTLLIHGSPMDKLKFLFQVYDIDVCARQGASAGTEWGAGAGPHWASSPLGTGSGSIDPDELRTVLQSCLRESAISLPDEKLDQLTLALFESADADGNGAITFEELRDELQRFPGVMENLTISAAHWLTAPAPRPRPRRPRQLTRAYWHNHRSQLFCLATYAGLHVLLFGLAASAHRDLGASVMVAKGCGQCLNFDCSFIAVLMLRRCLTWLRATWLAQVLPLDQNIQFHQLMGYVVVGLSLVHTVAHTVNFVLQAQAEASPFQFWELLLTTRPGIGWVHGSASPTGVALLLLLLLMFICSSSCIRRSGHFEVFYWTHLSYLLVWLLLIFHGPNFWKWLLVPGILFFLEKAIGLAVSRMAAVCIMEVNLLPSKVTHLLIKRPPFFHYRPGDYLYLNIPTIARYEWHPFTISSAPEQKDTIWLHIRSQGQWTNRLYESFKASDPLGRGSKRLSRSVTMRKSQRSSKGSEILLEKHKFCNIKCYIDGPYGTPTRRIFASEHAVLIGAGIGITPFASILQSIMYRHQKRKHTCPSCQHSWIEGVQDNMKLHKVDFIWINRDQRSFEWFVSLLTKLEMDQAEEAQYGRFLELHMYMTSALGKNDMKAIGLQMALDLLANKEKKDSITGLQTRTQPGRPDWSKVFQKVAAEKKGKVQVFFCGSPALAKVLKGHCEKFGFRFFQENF
Chain of NADPH oxidase 4 (Homo sapiens) (Q9NPH5 whole entry, looked up): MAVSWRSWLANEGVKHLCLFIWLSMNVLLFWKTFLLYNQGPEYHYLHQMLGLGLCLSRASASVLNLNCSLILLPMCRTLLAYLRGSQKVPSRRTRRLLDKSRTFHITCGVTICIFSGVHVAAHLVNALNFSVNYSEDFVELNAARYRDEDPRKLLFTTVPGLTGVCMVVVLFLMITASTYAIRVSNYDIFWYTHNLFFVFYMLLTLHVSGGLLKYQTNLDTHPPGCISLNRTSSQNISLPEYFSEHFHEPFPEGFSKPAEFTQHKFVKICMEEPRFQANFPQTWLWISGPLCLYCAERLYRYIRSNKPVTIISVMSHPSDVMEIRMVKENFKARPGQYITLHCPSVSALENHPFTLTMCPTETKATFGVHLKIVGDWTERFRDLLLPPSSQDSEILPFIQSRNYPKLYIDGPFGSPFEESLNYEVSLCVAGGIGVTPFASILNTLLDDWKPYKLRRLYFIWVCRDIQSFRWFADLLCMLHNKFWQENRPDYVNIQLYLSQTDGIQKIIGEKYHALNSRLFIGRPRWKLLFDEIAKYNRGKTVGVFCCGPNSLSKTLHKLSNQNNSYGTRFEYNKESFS

Turning to `COC(=O)[C@H](Cc1ccccc1)N1CC2=CCCC=C[C@@H]2[C@H]1[C@H](O)Cc1ccccc1`, the z-score was -0.53 (inactive) in test [1]; 1.31 (inactive) in test [3]; 0.492 (inactive) in test [4]; 0.429 (inactive) in test [5]; 0.256 (inactive) in [6]; -0.232 in [7]. For the same compound, the z-score was -0.286 (inactive) in test [8]; -0.477 (inactive) in test [9]; -0.647 in test [10]; -0.183 in test [11]; -0.635 in test [12]; 0.244 in test [13]. Moreover, the z-score in test [14] is -3.12; in test [15], -1.41; in test [16] it was -0.866; in test [17], -0.116 (inactive); in test [18] it was -1.16; in test [19] it was -0.746. Moreover, the z-score in test [20] was 0.705 (inactive). The composite z-score in [2] is 0.315.

As to `CCCC=C(CCC)[C@@H](NC(=O)OCC(C)C)c1ccc(C(=O)OC)cc1`, the z-score was -0.531 (inactive) in [1]; -1.17 (inactive) in test [3]; -0.781 (inactive) in test [4]; -1.07 (inactive) in [5]; -1.47 (inactive) in test [6]; 1.31 in test [7]. Further, the z-score was 0.115 (inactive) in [8]; 1.89 (inactive) in [9]; 1.97 in [10]; 0.732 in [11]; -0.196 in [12]; 0.0516 in [13]. Besides, the z-score was 0.753 in [14]; 0.528 in test [15]; -0.345 in test [16]; -1.53 (inactive) in [17]; -0.0219 in test [18]; -1.32 in test [19]. Further, the z-score in [20] was 0.293 (inactive). In test [2], the composite z-score amounted to 0.506.

Regarding `COC(=O)[C@@]1(Cc2ccc(F)cc2)[C@H]2c3cc(C(=O)N4CCCC4)n(Cc4cc(F)cc5c4OCOC5)c3C[C@H]2CN1C(=O)c1ccccc1`, the z-score in test [1] is -2.25 (inactive); in test [3], 3.29 (inactive); in [4], 0.273 (inactive); in test [5], 3.36 (inactive); in test [6], 0.886 (inactive); in test [7], 0.0568. The z-score is -0.332 (inactive) in test [8]; 0.115 (inactive) in test [9]; 0.853 in [10]; -1.14 in [11]; 0.364 in test [12]; -1.02 in test [13]. Further, the z-score is -1.54 in [14]; -1.55 in test [15]; 3.05 in test [16]; -0.484 (inactive) in test [17]; -0.512 in [18]; -0.744 in test [19]. Also, the z-score in [20] is -1.02 (inactive). Moreover, the composite z-score in test [2] came to 0.617.

Turning to `COCCOC(=O)N1C(=O)[C@@]2(c3cc(C#CCCO)ccc31)[C@H](c1ccc(OCCO)cc1)N1[C@H](c3ccccc3)[C@H](c3ccccc3)OC(=O)[C@H]1[C@@H]2C(=O)N1CCCCCCC1`, the z-score in [1] was -0.453 (inactive); in test [3], 1.96 (inactive); in test [4], 0.877 (inactive); in test [5], -0.564 (inactive); in test [6], 0.115 (inactive); in test [7], -0.23. Besides, the z-score was 1.5 (inactive) in test [8]; 1.02 (inactive) in test [9]; 1.86 in test [10]; 0.139 in test [11]; 0.005 in test [12]; -0.584 in [13]. Moreover, the z-score in test [14] is -0.993; in [15], -1.03; in [16], -0.437; in test [17] it was -2.09 (inactive); in [18] it was 0.309; in test [19], -0.958. The z-score in test [20] was -0.232 (inactive). In test [2], this compound registered a composite z-score of 2.13.

Turning to `C=CCN1C(=O)[C@]2(O[C@H](CCn3cc([C@H](O)c4ccccc4)nn3)[C@@H]([Si](C)(C)c3ccc(OC)cc3)[C@@H]2C)c2cc(NC(=O)c3ccc(OC)cc3)ccc21`, the z-score in [1] is 0.294 (inactive); in test [3] it was 5.48 (inactive); in test [4] it was 2.21 (inactive); in test [5], 2.59 (inactive); in [6], 1.18 (inactive); in test [7], -0.0732. In addition, the z-score in [8] is 0.51 (inactive); in test [9], 0.564 (inactive); in test [10], -0.0881; in [11], 0.268; in test [12], 0.37; in test [13], -1.87. Also, the z-score in [14] was -2.74; in test [15], -4.38; in test [16], 3.48; in test [17] it was 0.517 (inactive); in [18] it was -1.17; in test [19], -1.39. Besides, the z-score in test [20] was -2.43 (inactive). The composite z-score in test [2] worked out at 0.179.

On to `C=CCNC(=O)[C@H]1[C@@H]2C(=O)O[C@@H](c3ccccc3)[C@@H](c3ccccc3)N2[C@@H](c2ccc(OCCO)cc2)[C@]12C(=O)Nc1ccc(C#CC3(O)CCCCCC3)cc12`, for which the z-score in test [1] is 0.803 (inactive); in test [3], 2.48 (inactive); in test [4], 1.54 (inactive); in test [5], -0.441 (inactive); in test [6], 0.311 (inactive); in test [7] it was 0.977. Besides, the z-score was 1.94 (inactive) in test [8]; 1.18 (inactive) in [9]; 0.902 in test [10]; 1.17 in [11]; 1.36 in test [12]; -0.0346 in test [13]. Further, the z-score was -2.27 in test [14]; -1.41 in [15]; -1.57 in test [16]; 0.43 (inactive) in test [17]; -0.819 in [18]; -0.535 in test [19]. Also, in test [20], the z-score is 1.31 (inactive). The same compound displayed a composite z-score in test [2] of 0.523.

In the case of `COC(=O)[C@@]1(Cc2ccccc2)[C@H]2c3cc(C(=O)N(C)C)n(CCO)c3C[C@H]2CN1C(=O)c1ccccc1`, the z-score in test [1] is -1.65 (inactive); in [3], -0.469 (inactive); in [4] it was 0.19 (inactive); in test [5] it was -0.0157 (inactive); in [6], 0.57 (inactive); in [7], -0.935. The z-score in test [8] is 0.714 (inactive); in test [9] it was 0.111 (inactive); in [10], -0.912; in test [11], -1.33; in [12], 0.18; in test [13], -0.28. Besides, the z-score in [14] is -0.0531; in test [15], -1.99; in test [16], -0.92; in [17] it was -2.92 (inactive); in test [18], 0.127; in [19], -0.787. For the same compound, the z-score in test [20] was -0.723 (inactive). In test [2], this compound returned a composite z-score of 0.188.

Turning to `COC(=O)[C@@]1(Cc2ccc(OC)cc2)[C@H]2c3cc(C(=O)N(C)C)[nH]c3C[C@H]2CN1C(=O)c1ccccc1`, the z-score in test [1] was -0.439 (inactive); in test [3], 5.74 (inactive); in test [4], 0.806 (inactive); in test [5], 0.395 (inactive); in [6], 0.764 (inactive); in test [7] it was -0.38. For the same compound, the z-score was 0.371 (inactive) in test [8]; 0.602 (inactive) in test [9]; -1.58 in test [10]; -0.974 in [11]; -0.539 in [12]; 0.683 in test [13]. Besides, the z-score in [14] is 0.945; in test [15], 0.184; in [16], 1.46; in test [17], -0.372 (inactive); in test [18], -0.582; in [19] it was -0.488. Moreover, in [20], the z-score is 0.145 (inactive). The composite z-score in test [2] is -0.0969.
